Results published in PubChem BioAssay (Tox21).
Records with an inconclusive call do not appear. Where a call stands in place of a potency, no number is given. A number with no mark means an inactive call. The source made the active and inactive calls. Calls come from the whole dose curve; as a rule, active = well fitted activation curve with a large enough effect in the repeat runs; inconclusive = weak or mixed curves; inactive = flat fitted curve, though single readings scatter.

Test: A CellTox Green Cytotoxicity Assay to monitor cytotoxicity in HEK293 cells - 8 hour (AID 1224884); note: nearly all actives have a fitted effect of over 35% in size
Conditions: CellTox Green fluorescence; series mostly up to 76.8 µM
Text: National Center for Advancing Translational Sciences [NCATS]
NIH Chemical Genomics Center [NCGC]
U.S. Environmental Protection Agency [EPA]
National Institutes of Environmental Health Sciences [NIEHS]
National Toxicology Program [NTP]
Cell-based models are critical for drug discovery. Determining the natural cytotoxic effects resulting from test compounds is an essential research activity. A CellTox Green Cytotoxicity Assay to monitor cytotoxicity in real time of continues cell culture during 40 hours of the compound treatment was used to screen Tox21 10K library compounds in Hek293 cells. CellTox Green Cytotoxicity Assay is a nonlytic, homogeneous, biofluorescent method to measure cytotoxicity in cell culture after experimental manipulation. The assay system uses a proprietary asymmetric cyanine dye that is excluded from viable cells but preferentially stains the dead cell's DNA. […] Viable cells produce no appreciable increases in fluorescence. Therefore, the fluorescence signal produced by the binding interaction with dead cell DNA is proportional to cytotoxicity.
The mixture of Hek293 cell suspension and reagents were dispensed at 600cells/6 ul/well in 1536-well tissue culture treated black solid bottom plates using a Multidrop dispenser. After the assay plates were incubated at a 37 C/5% CO2 incubator for 5 hours, 23 nL of compounds dissolved in DMSO, positive and negative controls was transferred to the assay plate by a pintool work station. The plates were incubated at 37 C for 40 hours. The fluorescence intensity were measured at 0h, 8h, 16h, 24h, 32h and 40h time points using ViewLux plate reader during compound treatment.
Potency is the fitted concentration of half-maximal effect.

Row | Compound | Potency | cytotoxicity increase
1 | O=C(O)c1snc(Cl)c1Cl | inactive | 
2 | N#C/C(=C1\SCC(c2ccccc2Cl)S1)n1ccnc1 (stereo not given) | inactive | 
3 | CC(CCO)CCc1ccccc1 (stereo not given) | inactive | 
4 | CCCOC(=O)c1ccc(C(=O)OCCC)nc1 | inactive | 
5 | Cc1nccn1-c1ccc(Sc2cccc(C3(C(N)=O)CCOCC3)c2)cc1 | inactive | 
6 | C=CC(=O)NCOCC(C)C | inactive | 
7 | CC(C)CCCC(=O)O | inactive | 
8 | CC1CC(=O)NN=C1c1ccc(NCC(C)(C)NCC(O)COc2cc(Cl)ccc2C#N)cc1 (stereo not given) | inactive | 
9 | CN(C)CCOC1=Cc2ccccc2Sc2ccc(Cl)cc21 | inactive | 
10 | CC(=O)N(c1onc(C)c1C)S(=O)(=O)c1ccc(N)cc1 | inactive | 
11 | CC(C)CCCCCOC(=O)CCCCC(=O)OCCCCCC(C)C | inactive | 
12 | O=C(Nc1ccccc1)Nc1ccccc1 | inactive | 
13 | Oc1ccc(Nc2ccccc2)cc1 | inactive | 
14 | Cc1ccccc1N1C(=O)c2cc(S(N)(=O)=O)c(Cl)cc2NC1C (stereo not given) | inactive | 
15 | Nc1ccc(C(=O)OCCCOC(=O)c2ccc(N)cc2)cc1 | inactive | 
16 | CSc1ccc(Oc2ccc(S(N)(=O)=O)cc2CN(C)C)cc1C | inactive | 
17 | NC(=O)Nc1ccc(Cl)c(Cl)c1 | inactive | 
18 | O=C1OCCN1/N=C/c1ccc([N+](=O)[O-])o1 | inactive | 
19 | ON(Cc1ccccc1)Cc1ccccc1 | inactive | 
20 | O=C1NCCN1 | inactive | 

Row | Compound | Potency | cytotoxicity increase
21 | CCCCCCCCCCCCCCCCBr |  | -1.67% [at 15.8 µM]
22 | C[N+](C)(C)CCOC(N)=O | inactive | 
23 | C=CC(=C)CCCC(C)(C)OC(C)=O | inactive | 
24 | O=C(CCCCCCC(=O)Nc1ccccc1)NO | inactive | 
25 | CC1C2CC(CC2C2CCCC(O)C2)C1(C)C (stereo not given) | 43.6 µM (active) | 
26 | CC(C)(C)C(=O)O | inactive | 
27 | COc1cc2c(cc1OC)-c1cc(=Nc3c(C)cc(C)cc3C)n(C)c(=O)n1CC2 | inactive | 
28 | C[C@@H]1C[C@H]2[C@@H]3CCC4=CC(=O)C=C[C@]4(C)[C@@]3(F)[C@@H](O)C[C@]2(C)[C@@]1(O)C(=O)CO | inactive | 
29 | CCCc1c(OCCCOc2ccc(OCC(=O)O)cc2)ccc(C(C)=O)c1O | inactive | 
30 | CCn1nc(C)c2c1C(=O)NCC(c1ccc(O)cc1)=N2 | inactive | 
31 | C=CC(C)(C)CC(=O)OC | inactive | 
32 | Fc1ccccc1[C@@H](F)COC1CCC(Nc2ncnc3[nH]ncc23)CC1 (stereo not given in full) | inactive | 
33 | Cc1oncc1C(=O)Nc1ccc(C(F)(F)F)cc1 | inactive | 
34 | C=C(C)C(=O)OCCOC(=O)CC(C)=O | inactive | 
35 | CCCCC(CC)CNCC(CC)CCCC (stereo not given) | inactive | 
36 | O=C(O)c1ccc(CO)o1 | inactive | 
37 | CC(C)c1nnc2ccc(-c3ocnc3-c3cc(F)ccc3F)cn12 | inactive | 
38 | CC(=O)OCC(=O)[C@H]1CC[C@H]2[C@@H]3CCC4=CC(=O)CC[C@]4(C)[C@H]3CC[C@]12C | inactive | 
39 | CCOC(=N)CC(=O)OCC | inactive | 
40 | CCCCCCOC(=O)C(C)C | inactive | 
